In PubChem BioAssay (NCI):
This is part of a sample that, as a whole, favours compounds with a hit. Of some 79,000 tested, about 15% had one in any assay. The source made the active and inactive calls. No stated cut-off is given here; in the data, active means growth inhibition above about 70%; inactive means the rest.

How the values were obtained:
[1] = NCI Yeast Anticancer Drug Screen. Data for the rad52 strain (AID 147);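 further: 0% = growth of vehicle-treated control cultures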; details: S. cerevisiae rad52 mutant growth inhibition, active compounds read high
Method in brief: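 Genetically altered yeast (DNA damage repair defect) treated with compound; inhibition calculated relative to vehicle.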

[2] = NCI Yeast Anticancer Drug Screen. Data for the wt1 strain (AID 149);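 further: 0% = growth of vehicle-treated wt1 cultures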; details: S. cerevisiae wt1 strain (SPY 50644) growth inhibition, active compounds read high
Method in brief: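 Growth inhibition read against vehicle controls after compound exposure of the wt1 yeast strain.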

[3] = NCI Yeast Anticancer Drug Screen. Data for the rad50EPP+ strain (AID 151);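 further: 0% = growth of vehicle-treated control cultures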; details: S. cerevisiae rad50 mutant strain, active compounds read high
Method in brief: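 Strain rad50EPP+; compound exposure; % growth inhibition vs vehicle.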

[4] = NCI Yeast Anticancer Drug Screen. Data for the mgt1 strain (AID 153); details: S. cerevisiae mgt1 mutant growth inhibition, active compounds read high
Method in brief: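 Read-out: yeast growth inhibition vs vehicle control. Strain mgt1, drawn from a panel altered in DNA damage repair or cell cycle control.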

[5] = NCI Yeast Anticancer Drug Screen. Data for the rad50 strain (AID 155);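 further: 0% = growth of vehicle-only cultures of the same strain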; details: S. cerevisiae rad50 strain growth inhibition, active compounds read high
Method in brief: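 Readout: growth inhibition relative to vehicle-treated cultures. Compound exposure was carried out in a genetically defined yeast strain deficient in DNA damage repair.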

[6] = NCI Yeast Anticancer Drug Screen. Data for the mec2-1 strain (AID 157); details: S. cerevisiae mec2-1 strain, active compounds read high
Method in brief: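 Cells of the genetically defined mec2-1 yeast strain are incubated with test compound. Inhibition of growth is calculated against vehicle-treated controls.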

[7] = NCI Yeast Anticancer Drug Screen. Data for the rad14 strain (AID 159);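 further: 0% = growth of vehicle-treated control cultures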; details: S. cerevisiae rad14 strain growth inhibition, active compounds read high
Method in brief: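 Growth inhibition vs vehicle controls; genetically altered yeast strain (DNA damage repair defect) treated with test compounds.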

[8] = NCI Yeast Anticancer Drug Screen. Data for the sgs1 mgt1 strain (AID 161);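 further: 0% = growth of cultures given vehicle only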; details: S. cerevisiae sgs1 mgt1 strain, active compounds read high
Method in brief: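 Genetically altered yeast, compound exposure, growth inhibition relative to vehicle.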

[9] = NCI Yeast Anticancer Drug Screen. Data for the CLN2oe strain (AID 163);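 further: 0% = growth of vehicle-only control cultures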; details: S. cerevisiae CLN2oe strain, active compounds read high
Method in brief: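 Strain altered in cell-cycle control, incubated with compound; growth compared to solvent-treated controls.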

[10] = NCI Yeast Anticancer Drug Screen. Data for the cln2 rad14 strain (AID 165);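 further: 0% = growth equal to vehicle treated cultures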; details: S. cerevisiae cln2 rad14 strain, active compounds read high
Method in brief: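 The screen exposed genetically defined yeast (cln2 rad14) to test compounds and scored growth inhibition relative to vehicle-treated controls.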

[11] = NCI Yeast Anticancer Drug Screen. Data for the bub3 strain (AID 167); details: S. cerevisiae bub3 mutant strain, active compounds read high
Method in brief: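 Readout: yeast growth inhibition, expressed relative to vehicle-only wells. The test organism is a mutant strain from a panel with lesions in DNA repair or checkpoint genes.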

[12] = NCI Yeast Anticancer Drug Screen. Data for the wt2 strain (AID 169);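 further: 0% = growth of vehicle-treated yeast cultures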; details: S. cerevisiae wt2 strain growth inhibition, active compounds read high
Method in brief: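 Steps: yeast strain treated with compound; growth recorded; inhibition calculated relative to cultures given vehicle alone.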

[13] = NCI Yeast Anticancer Drug Screen. Data for the mlh1 strain (AID 171);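 further: 0% = growth of vehicle-treated control cultures of the same strain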; details: S. cerevisiae mlh1 strain growth inhibition, active compounds read high
Method in brief: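 Yeast screen: mutant strain plus compound, growth scored against vehicle control wells.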

[14] = NCI Yeast Anticancer Drug Screen. Data for the sgs1 strain (AID 173);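 further: 0% = growth of vehicle-only control cultures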; details: S. cerevisiae sgs1 mutant, active compounds read high
Method in brief: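 Inhibition of yeast growth served as the measure. The mutant strain was treated with each compound, and growth was normalised to cultures receiving vehicle alone.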

[15] = NCI Yeast Anticancer Drug Screen. Data for the mlh1 rad18 strain (AID 175); details: S. cerevisiae mlh1 rad18 strain growth inhibition, active compounds read high
Method in brief: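 Compound-treated yeast growth, normalised to vehicle controls. Strain bears defined DNA repair mutations.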

[16] = NCI Yeast Anticancer Drug Screen. Data for the rad18 strain (AID 177); details: S. cerevisiae rad18 mutant growth inhibition, active compounds read high
Method in brief: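 Inhibition values reflect reduced yeast growth compared with vehicle-treated controls, using a strain engineered with a DNA damage repair defect.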

[17] = at 5.0 µM (retest, dose inferred, filed as 0.5)
[18] = at 50.0 µM (retest, dose inferred, filed as 5.0)

Measured: growth inhibition

CCN(CC)CCNc1ccc([N+](=O)[O-])c2nc3ccccc3c(N)c12
inactive: [1]; at 1.2 µM 1% | [1]; at 3.7 µM -6% | [1]; at 11.0 µM 10% | [1]; at 33.0 µM 31% | [2]; at 1.2 µM -10% | [2]; at 3.7 µM -7% | [2]; at 11.0 µM -13% | [2]; at 33.0 µM -9% | [2]; at 100.0 µM -6% | [3]; at 1.2 µM -14% | [3]; at 3.7 µM -4% | [3]; at 11.0 µM 1% | [3]; at 33.0 µM 34% | [4]; at 1.2 µM -14% | [4]; at 3.7 µM -18% | [4]; at 11.0 µM -20% | [4]; at 33.0 µM -21% | [4]; at 100.0 µM -15% | [5]; at 1.2 µM 10% | [5]; at 3.7 µM 14% | [5]; [17] 2% | [5]; at 11.0 µM 15% | [5]; at 33.0 µM 46% | [6]; at 1.2 µM -13% | [6]; at 3.7 µM -23% | [6]; [17] -5% | [6]; at 11.0 µM -11% | [6]; at 33.0 µM -13% | [6]; [18] -2% | [6]; at 50.0 µM 35.2% | [6]; at 100.0 µM 0% | [7]; at 1.2 µM -8% | [7]; at 3.7 µM -19% | [7]; at 11.0 µM -26% | [7]; at 33.0 µM -34% | [7]; at 100.0 µM -8% | [8]; [17] -4% | [8]; [18] 6% | [9]; at 1.2 µM 5% | [9]; at 3.7 µM -7% | [9]; at 11.0 µM -12% | [9]; at 33.0 µM -6% | [9]; at 100.0 µM 4% | [10]; [17] 7% | [10]; [18] 39% | [10]; at 50.0 µM 36.6% | [11]; at 1.2 µM -15% | [11]; at 3.7 µM -40% | [11]; [17] -9% | [11]; at 11.0 µM -21% | [11]; at 33.0 µM -12% | [11]; [18] 20% | [11]; at 50.0 µM 7.35% | [11]; at 100.0 µM -11% | [12]; at 1.2 µM 1% | [12]; at 3.7 µM -1% | [12]; at 11.0 µM -2% | [12]; at 33.0 µM -3% | [12]; at 100.0 µM 2% | [13]; at 1.2 µM -5% | [13]; at 3.7 µM -7% | [13]; at 11.0 µM -9% | [13]; at 33.0 µM -4% | [13]; at 100.0 µM 8% | [14]; at 1.2 µM -4% | [14]; at 3.7 µM 2% | [14]; at 11.0 µM 6% | [14]; at 33.0 µM -2% | [14]; at 100.0 µM 13% | [15]; [17] -28% | [15]; [18] 15% | [16]; at 1.2 µM -6% | [16]; at 3.7 µM -9% | [16]; at 11.0 µM -10% | [16]; at 33.0 µM -8% | [16]; at 100.0 µM -4%
active: [1]; at 100.0 µM 81% | [3]; at 100.0 µM 77% | [5]; [18] 71% | [5]; at 50.0 µM 74.3% | [5]; at 100.0 µM 84% | [8]; at 50.0 µM 82.1% | [15]; at 50.0 µM 85.2%

OC1(c2ccccc2)CCCc2ccc(Cl)cc21 (stereo unspecified)
inactive: [1]; at 1.2 µM 1% | [1]; at 3.7 µM 2% | [1]; at 11.0 µM 0% | [1]; at 33.0 µM 42% | [2]; at 1.2 µM -1% | [2]; at 3.7 µM -2% | [2]; at 11.0 µM -8% | [2]; at 33.0 µM -4% | [3]; at 1.2 µM 3% | [3]; at 3.7 µM 7% | [3]; at 11.0 µM 13% | [3]; at 33.0 µM 20% | [4]; at 1.2 µM -10% | [4]; at 3.7 µM -15% | [4]; at 11.0 µM -2% | [4]; at 33.0 µM 5% | [5]; at 1.2 µM -3% | [5]; at 3.7 µM 1% | [5]; [17] 10% | [5]; at 11.0 µM -2% | [5]; at 33.0 µM 50% | [5]; [18] 28% | [5]; at 50.0 µM 57.2% | [6]; at 1.2 µM 2% | [6]; at 3.7 µM 5% | [6]; [17] 1% | [6]; at 11.0 µM 0% | [6]; at 33.0 µM 31% | [6]; [18] 11% | [6]; at 50.0 µM 50.2% | [7]; at 1.2 µM 1% | [7]; at 3.7 µM -1% | [7]; at 11.0 µM -1% | [7]; at 33.0 µM 17% | [8]; [17] -3% | [8]; [18] 4% | [8]; at 50.0 µM 56.2% | [9]; at 1.2 µM 1% | [9]; at 3.7 µM 0% | [9]; at 11.0 µM -17% | [9]; at 33.0 µM 20% | [10]; [17] 3% | [10]; [18] 13% | [10]; at 50.0 µM 11.1% | [11]; at 1.2 µM -2% | [11]; at 3.7 µM -10% | [11]; [17] -3% | [11]; at 11.0 µM -14% | [11]; at 33.0 µM -17% | [11]; [18] -13% | [11]; at 50.0 µM -16.4% | [12]; at 1.2 µM 0% | [12]; at 3.7 µM -2% | [12]; at 11.0 µM -7% | [12]; at 33.0 µM 7% | [13]; at 1.2 µM 1% | [13]; at 3.7 µM 3% | [13]; at 11.0 µM 0% | [13]; at 33.0 µM 30% | [14]; at 1.2 µM 0% | [14]; at 3.7 µM 0% | [14]; at 11.0 µM 0% | [14]; at 33.0 µM 33% | [15]; [17] 0% | [15]; [18] 39% | [15]; at 50.0 µM 53.8% | [16]; at 1.2 µM 0% | [16]; at 3.7 µM 4% | [16]; at 11.0 µM 3% | [16]; at 33.0 µM 40%
active: [1]; at 100.0 µM 99% | [2]; at 100.0 µM 98% | [3]; at 100.0 µM 74% | [4]; at 100.0 µM 99% | [5]; at 100.0 µM 99% | [6]; at 100.0 µM 99% | [7]; at 100.0 µM 99% | [9]; at 100.0 µM 99% | [11]; at 100.0 µM 98% | [12]; at 100.0 µM 99% | [13]; at 100.0 µM 99% | [14]; at 100.0 µM 99% | [16]; at 100.0 µM 99%
